High-throughput results from PubChem.
HEK cytotox – HEK 293 cell cytotoxicity; HEK 293 viability, ATP luminescence (CellTiter-Glo), 48-72 h; Potency, µM (highest dose often 115 µM), usual class: inhibitors; hit rate 6.6% among 94,000; AID 1345083; further: nearly all actives have a fitted effect of over 60% in size
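Luminescence from cellular ATP, measured with CellTiter-Glo, indicates HEK 293 viability. Cells plated at 250 cells/well are treated with compound for 48 or 72 hr at 37 degree Celsius before reagent addition.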
NPR1 antag – human Npr1 receptor antagonism. HEK293 hNpr1 GloSensor cGMP, ANP-stimulated luminescence. Potency, µM (top dose mostly 46.3 µM), most hits filed as inhibitors. hit rate 1.6% among 76,000; calls by dose curve; further: nearly all actives have a fitted effect of over 60% in size
Target sequence (P16066 whole entry, looked up): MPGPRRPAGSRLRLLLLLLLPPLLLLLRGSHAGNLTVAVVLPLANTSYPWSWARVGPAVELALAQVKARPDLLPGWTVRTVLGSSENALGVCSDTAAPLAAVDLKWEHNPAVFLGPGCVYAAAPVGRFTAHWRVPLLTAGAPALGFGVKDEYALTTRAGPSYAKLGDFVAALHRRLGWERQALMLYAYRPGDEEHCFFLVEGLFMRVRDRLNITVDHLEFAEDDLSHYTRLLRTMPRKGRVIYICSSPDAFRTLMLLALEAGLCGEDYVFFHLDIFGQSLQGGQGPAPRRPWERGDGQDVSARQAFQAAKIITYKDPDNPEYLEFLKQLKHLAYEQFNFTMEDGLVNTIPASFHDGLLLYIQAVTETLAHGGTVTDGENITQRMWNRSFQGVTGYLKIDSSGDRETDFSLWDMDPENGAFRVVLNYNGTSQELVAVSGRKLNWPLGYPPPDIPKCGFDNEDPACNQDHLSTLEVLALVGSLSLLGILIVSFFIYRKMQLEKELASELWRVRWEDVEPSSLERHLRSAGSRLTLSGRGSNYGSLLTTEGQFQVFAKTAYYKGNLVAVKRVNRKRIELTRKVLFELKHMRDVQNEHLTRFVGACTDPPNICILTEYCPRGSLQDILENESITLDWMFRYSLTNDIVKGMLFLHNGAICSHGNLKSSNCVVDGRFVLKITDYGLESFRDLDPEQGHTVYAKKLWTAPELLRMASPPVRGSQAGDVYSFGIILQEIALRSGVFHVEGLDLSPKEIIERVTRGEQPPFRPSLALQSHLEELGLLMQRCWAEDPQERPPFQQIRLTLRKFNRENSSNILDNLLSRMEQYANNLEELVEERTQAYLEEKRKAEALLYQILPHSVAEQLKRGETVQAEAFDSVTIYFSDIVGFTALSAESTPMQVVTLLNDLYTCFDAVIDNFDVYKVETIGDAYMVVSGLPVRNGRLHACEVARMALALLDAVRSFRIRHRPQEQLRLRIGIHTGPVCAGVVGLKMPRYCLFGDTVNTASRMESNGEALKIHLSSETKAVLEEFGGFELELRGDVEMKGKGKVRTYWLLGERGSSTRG
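Compound pre-incubated 30 min at room temperature on GloSensor-loaded HEK293 cells stably carrying hNpr1 and the pGS-40F cGMP biosensor. Stimulation uses hNppA at 0.1 nM final; luminescence is taken at baseline and 20 min post-agonist.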
GPT2 inh – inhibitors of human GPT2 alanine aminotransferase. Recombinant GPT2, coupled pyruvate oxidase/HRP Amplex Red fluorescence. Q8TD30. Potency, µM (series often up to 57.7 µM), actives largely listed as inhibitors. hit rate 0.25% among 100,000; further: nearly all actives have a fitted effect of over 60% in size
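Inhibition is scored from Amplex Red fluorescence generated when pyruvate oxidase and HRP act on pyruvate released by GPT2. Reactions contain 10ng/uL enzyme, 250uM a-KG and 2mM L-alanine and run 30 min at room temperature.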
NIH3T3 tox – NIH 3T3 cell cytotoxicity. NIH 3T3 viability, CellTiter-Glo ATP luminescence, 48-72 h. Potency, µM (top dose mostly 96.7 µM), actives largely listed as inhibitors. hit rate 4.3% among 94,000; further: nearly all actives have a fitted effect of over 55% in size
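Cytotoxicity is measured as loss of cellular ATP: NIH 3T3 cells (400/well) are exposed to compound for 48 or 72 hr at 37 °C, then CellTiter-Glo luminescence is imaged after 10 min at room temperature.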
Luciferase inh – Photinus pyralis luciferase inhibition; purified P. pyralis luciferase, luminescence, biochemical; Potency, µM (titrated, usually from 115 µM), most hits filed as inhibitors; hit rate 2.5% among 76,000; AID 1347043; further: nearly all actives have a fitted effect of over 65% in size
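Cell-free enzyme assay, 10nM P. pyralis luciferase, luciferin and ATP each at 10uM. Inhibition profiled over a 6-point titration, read as luminescence.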
Hits are given with their value; n = inactive; u = inconclusive; x = no result given; ! = repeats disagree. Compounds with a hit are over-represented: about 10% of the library has one in this group of screens. Unless noted, the call rests on the fitted dose curve; in most records, active means well fitted curve in the direction sought with a large enough effect; inconclusive means small, poorly fitted or top-dose-only effect, or another doubt; inactive means no such curve, though single readings can be large; an effect the other way counts as inactive or inconclusive.

SMILES	HEK cytotox	NPR1 antag	GPT2 inh	NIH3T3 tox	Luciferase inh
COc1ccc(-n2nc(C3CCCN(C(=O)c4ccccc4C)C3)[nH]c2=O)cc1 (stereo not given)	u	n	n	n	n
O=C(O)Cn1nc2c(cc1=O)CCCC2	n	n	n	n	n
Cc1ccccc1C(=O)NC1CCN(Cc2ccc(-c3ccsc3)cc2)C1 (stereo not given)	79µM	x	n	u	x
O=[S+]1([O-])NC2(CCN(Cc3cccc4ccccc34)C2)CNc2ccccc21 (stereo not given)	40µM	u	n	u	n
Cc1ccc(N2CCN(C(=O)c3noc(-c4ccc(F)cc4)n3)CC2)cc1	n	n	n	n	u
O=C(NCCc1ccccc1F)C1CCN(c2nccc(Nc3ccccc3F)n2)CC1	31.6µM	x	n	u	x
O=C(C[C@@H]1CCNC[C@@H]1Cc1cc(COc2ccccc2)on1)NCc1ccccc1	79µM	n	n	u	n
CCOC(=O)c1ccc(NC(=O)N2Cc3[nH]cnc3C[C@H]2c2nc(-c3ccc4c(c3)OCO4)no2)cc1	u	n	n	28µM	40µM
COc1ccc(C2=NOC3(CCCN([S+](=O)([O-])c4cccc(OC)c4)C3)C2)cc1 (stereo not given)	u	x	n	n	x
COCC(=O)N1CC(Oc2ccc(-c3noc(-c4ccncc4)n3)cc2)C1	u	u	n	u	u
CN1CCCCC1C(=O)NCc1cccnc1Oc1cccc(C(F)(F)F)c1 (stereo not given)	n	n	n	n	n
CCCN1CCC2(CCN(C(=O)OC)CC2)Oc2ccccc21	100µM	n	n	u	n
CC1=C[C@@H](CN2C(=O)C(C)=C(C)C2=O)[C@H](C(C)C)C[C@H]1Cc1nc2ccc(C)cc2[nH]1	22µM	u	n	28µM	n
O=C(CCC1CCN(C(=O)c2ccccc2Cl)CC1)NC1CC1	n	n	n	n	n
CC1(C)[C@H](Cc2cc(COc3ccccc3)on2)C[C@@H]1NC1CCOCC1	u	n	n	u	n
CCNC(=O)N1CC(n2cc(C(=O)NCCCOC)nn2)C1	n	x	n	n	x
CC#CCn1cc2c3c(cccc31)[C@H](CC(C)C)N[C@H](C(=O)NCCN1CCOCC1)C2	u	n	n	100µM	n
COc1ccccc1CC(=O)N1CCCc2ncc(C(=O)Nc3cccc(C(F)(F)F)c3)cc21	50.1µM	n	u	u	n
CC(C)NC(=O)CCC1CCN(C(=O)c2ccccc2F)CC1	n	n	n	n	40µM
CN(Cc1cccc(C(F)(F)F)c1)Cc1ccccn1	n	x	u	n	x
Cc1ccc(NC(=O)Nc2ccc(C)n(CC(=O)Nc3ccc(C)c(C)c3)c2=O)cc1	n	n	n	n	u
COc1cccc(C(=O)N2CCN(c3cc(-c4ccccc4)[nH]n3)CC2)c1OC	u	n	n	u	n
CCOC(=O)C1CCN(C(=O)C2CCCN(Cc3cccc(-c4ccsc4)c3)C2)CC1 (stereo not given)	35.5µM	x	x	u	x
Cc1ccc([S+](=O)([O-])N2CCN(C(=O)c3nc4cccnc4n(CCc4ccccc4)c3=O)CC2)cc1	u	x	n	n	x
O=C(C1CCc2ncc(-c3ccsc3)n2C1)N1CCC(Cc2ccccc2)CC1 (stereo not given)	n	n	n	n	n
SMILES	HEK cytotox	NPR1 antag	GPT2 inh	NIH3T3 tox	Luciferase inh
COc1ccc(-c2ccc3c(n2)CN(C)C(=O)CO3)cc1	u	u	u	100µM	u
Clc1ccc(CCNc2ncncn2)c(Cl)c1	39.8µM	u	n	u	n
Cc1cc(C)cc(-c2[nH]nc3ncc(-c4ccsc4)nc23)c1	u	n	n	25µM	n
COc1ccc(C2=NOC3(CCN([S+](=O)([O-])c4ccccc4)C3)C2)cc1 (stereo not given)	44.7µM	n	n	u	u
Cc1ccccc1C(=O)N1CCC2(CC1)NC(=O)N(c1ccc(F)cc1)N2	u	n	n	u	n
CC(C)Cc1cc(C[C@@H]2C[C@H](NC3CCOCC3)C2(C)C)no1	n	n	n	n	n
CCOc1ccc(C(=O)N2CCC(Cc3nc(-c4cnccn4)no3)CC2)cc1	n	n	n	u	n
Cc1ccc([S+](=O)([O-])N2CCCC(C(=O)N3CCC(c4nc5ncccc5[nH]4)CC3)C2)cc1 (stereo not given)	50.1µM	x	n	u	x
